In the supplement of paper PMC6518042:
A number with no mark means an inactive call.

Test system: Pectobacterium parmentieri SCC3193
Assay: DuctApe activity index (growth/respiration on compound as sole nutrient source, blank-subtracted) (activity index (0-3)); higher = stronger utilization of the compound, active = 3 or more
Settings: nutrient role (plate category): carbon
Method: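 Biolog Phenotype Microarray plates PM1, PM2A (carbon), PM3 (nitrogen) and PM4 (phosphorus/sulfur) inoculated with P. parmentieri SCC3193 in M9-C minimal salts medium with Biolog dye A, and read in the OmniLog for 46 h. Each well was tested in triplicate and the experiment was run twice. DuctApe computed a blank-subtracted activity index (AV, 0-3) from the mean curves; growth is positive at AV >= 3 and negative at AV <= 2.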

SMILES | DuctApe activity index
OC[C@H]1O[C@@H]2O[C@H]3[C@H](O)[C@@H](O)[C@@H](O[C@H]4[C@H](O)[C@@H](O)[C@@H](O[C@H]5[C@H](O)[C@@H](O)[C@@H](O[C@H]6[C@H](O)[C@@H](O)[C@@H](O[C@H]7[C@H](O)[C@@H](O)[C@@H](O[C@H]8[C@H](O)[C@@H](O)[C@@H](O[C@H]1[C@H](O)[C@H]2O)O[C@@H]8CO)O[C@@H]7CO)O[C@@H]6CO)O[C@@H]5CO)O[C@@H]4CO)O[C@@H]3CO [b-Cyclodextrin] | 0
O=C(O)[C@@H](O)[C@@H](O)[C@H](O)[C@@H](O)C(=O)O [D-Saccharic acid] | 3 (active)
NC(=O)[C@H]1O[C@@H](O)[C@H](O)[C@@H](O)[C@@H]1O [Glucuronamide] | 0
O=C(O)[C@H](O)[C@@H](O)[C@H](O)[C@H](O)CO[C@H]1O[C@H](CO)[C@H](O)[C@H](O)[C@H]1O [Melibionic acid] | 0
CC(=O)N[C@@H]1C(O)O[C@H](CO)[C@@H](O)[C@@H]1O (stereo partly drawn) [N-Acetyl-D-Mannosamine] | 0
N[C@@H](CO)C(=O)O [L-Serine] | 3 (active)
OC[C@H]1O[C@@H]2O[C@H]3[C@H](O)[C@@H](O)[C@@H](O[C@H]4[C@H](O)[C@@H](O)[C@@H](O[C@H]5[C@H](O)[C@@H](O)[C@@H](O[C@H]6[C@H](O)[C@@H](O)[C@@H](O[C@H]7[C@H](O)[C@@H](O)[C@@H](O[C@H]8[C@H](O)[C@@H](O)[C@@H](O[C@H]9[C@H](O)[C@@H](O)[C@@H](O[C@H]1[C@H](O)[C@H]2O)O[C@@H]9CO)O[C@@H]8CO)O[C@@H]7CO)O[C@@H]6CO)O[C@@H]5CO)O[C@@H]4CO)O[C@@H]3CO [g-Cyclodextrin] | 0
O=C(O)C[C@H](O)C(=O)O [L-Malic acid] | 3 (active)
CC1OC(O)C(O)C(O)C1O [L-Fucose] | 0
O=CO [Formic acid] | 2
N[C@H](CC(=O)O)C(=O)O [D-Aspartic acid] | 3 (active)
CC(=O)N[C@@H](CO)[C@@H](O)[C@H](O)[C@H](O)CO [N-Acetyl-D-Glucosaminitol] | 0
O=C(O)c1ccc(O)cc1 [4-Hydroxybenzoic acid] | 0
O=CC(=O)O [Glyoxylic acid] | 0
CCCCCCCC/C=C\CCCCCCCC(=O)OCCOCC(OCCO)C1OCC(OCCO)C1OCCO (stereo not given) [Tween 80] | 0
OCc1ccccc1O[C@@H]1O[C@H](CO)[C@@H](O)[C@H](O)[C@H]1O [Salicin] | 3 (active)
N[C@@H](C(=O)O)[C@@H](O)[C@H](O)[C@H](O)CO [D-Glucosaminic acid] | 0
C=C(CC(=O)O)C(=O)O [Itaconic acid] | 0
OCC1(O)OC[C@H](O)[C@@H](O)[C@@H]1O (stereo partly drawn) [L-Sorbose] | 0
OC[C@@H](O)[C@@H](O[C@H]1O[C@H](CO)[C@@H](O)[C@H](O)[C@H]1O)[C@H](O)[C@@H](O)CO [Maltitol] | 0
O=C1O[C@@H]([C@H](O)CO)[C@H](O)[C@H]1O [D-Galactonic acid-g-Lactone] | 3 (active)

Same assay, conditions: nutrient role (plate category): nitrogen

SMILES | DuctApe activity index
N[C@H]1C(O)O[C@H](CO)[C@H](O)[C@@H]1O (stereo partly drawn) [D-Galactosamine] | 0
NC(=O)[C@H]1O[C@@H](O)[C@H](O)[C@@H](O)[C@@H]1O [Glucuronamide] | 2
CC(=O)N[C@@H]1C(O)O[C@H](CO)[C@@H](O)[C@@H]1O (stereo partly drawn) [N-Acetyl-D-Mannosamine] | 0
N[C@@H](CO)C(=O)O [L-Serine] | 1
N[C@H](CC(=O)O)C(=O)O [D-Aspartic acid] | 2
NCCO [Ethanolamine] | 0
O=c1[nH]c(=O)c2nc[nH]c2[nH]1 [Xanthine] | 3 (active)
N[C@H](CCC(=O)O)C(=O)O [D-Glutamic acid] | 0
O=C(O)CC[C@@H](C(=O)O)N1C(=O)c2ccccc2C1=O [N-Phthaloyl-L-Glutamic acid] | 0

Same assay, conditions: nutrient role (plate category): phosphate & sulphur

SMILES | DuctApe activity index
O=S1(=O)CCCC1 [Tetramethylene Sulfone] | 0
N[C@@H](Cc1ccc(OP(=O)(O)O)cc1)C(=O)O [O-Phospho-L-Tyrosine] | 2
N[C@@H](CS(=O)(=O)O)C(=O)O [L-Cysteic acid] | 1
O=C(O)CP(=O)(O)O [Phosphono Acetic acid] | 0
O=c1ccn([C@@H]2O[C@H](CO)[C@@H](OP(=O)(O)O)[C@H]2O)c(=O)[nH]1 [Uridine 3`-Monophosphate] | 2
NC(Cc1ccc(OP(=O)(O)O)cc1)C(=O)O (stereo in doubt) [O-Phospho-D-Tyrosine] | 2
CSCCC(NC(C)=O)C(=O)O (racemic) [N-Acetyl-D,L-Methionine] | 2
Nc1nc2c(ncn2[C@@H]2O[C@H](COP(=O)(O)O)[C@@H](O)[C@H]2O)c(=O)[nH]1 [Guanosine 5`-Monophosphate] | 1
C[C@@H](OP(=O)(O)O)[C@H](N)C(=O)O [O-Phospho-L-Threonine] | 2
O=c1ccn([C@@H]2O[C@H](CO)[C@@H](O)[C@H]2OP(=O)(O)O)c(=O)[nH]1 [Uridine 2`-Monophosphate] | 2
